Test [1] can be described thus: NCI Yeast Anticancer Drug Screen. Data for the rad50 strain (AID 155).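 Note: 0% = growth of vehicle-only cultures of the same strain.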 Particulars: S. cerevisiae rad50 strain growth inhibition, active compounds read high. Summed up: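 Relative growth inhibition (compound vs vehicle) was measured in yeast with a defined repair-gene alteration.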
Test [2] is described as follows: NCI Yeast Anticancer Drug Screen. Data for the mec2-1 strain (AID 157). The following applies: S. cerevisiae mec2-1 strain, active compounds read high. In short, it runs like this:
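Each compound was tested on mec2-1 yeast, a strain altered in DNA damage repair or cell cycle control. Growth inhibition is reported relative to vehicle.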

A short description of test [3]: NCI Yeast Anticancer Drug Screen. Data for the sgs1 mgt1 strain (AID 161).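 Note: 0% = growth of cultures given vehicle only.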 The following applies: S. cerevisiae sgs1 mgt1 strain, active compounds read high. In short, it runs like this:
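Genetically altered yeast, compound exposure, growth inhibition relative to vehicle.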

Test [4] in a line: NCI Yeast Anticancer Drug Screen. Data for the cln2 rad14 strain (AID 165).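 Note: 0% = growth equal to vehicle treated cultures.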 Particulars: S. cerevisiae cln2 rad14 strain, active compounds read high. Summed up: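 Test compounds were added to cln2 rad14 yeast cultures; inhibition of growth was then determined by comparison with vehicle treatment.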
Test [5] is described as follows: NCI Yeast Anticancer Drug Screen. Data for the bub3 strain (AID 167). Particulars: S. cerevisiae bub3 mutant strain, active compounds read high. In short, it runs like this: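 Screening used yeast with an engineered genetic alteration affecting cell cycle control. Compound-exposed cultures were compared with vehicle cultures, and reduced growth was taken as inhibition.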

The nature of test [6]: NCI Yeast Anticancer Drug Screen. Data for the mlh1 rad18 strain (AID 175). Particulars: S. cerevisiae mlh1 rad18 strain growth inhibition, active compounds read high. Summed up: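 Inhibition values reflect reduced growth of mutant yeast versus vehicle-treated controls following compound exposure; the mutations affect DNA damage repair.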
Where [7] appears, read: at 5.0 µM (retest, dose inferred, filed as 0.5).
The mark [8] stands for this setting: at 50.0 µM (retest, dose inferred, filed as 5.0).

Molecules are shown by their SMILES. This is part of a sample that, as a whole, favours compounds with a hit. Of some 79,000 tested, about 15% had one in any assay. A number with no mark means an inactive call. The source made the active and inactive calls. Cut-off read from the data, not from the text of the source: active = growth inhibition above about 70%; inactive = the rest.

Consider `CC(=O)OCC1OC(OC2C=C(O[Si](C)(C)C)C[C@H]3C(=O)C=CC(=O)[C@@H]23)C(OC(C)=O)C(OC(C)=O)C1OC(C)=O` (stereo not given in full), for which the growth inhibition in test [1] (setting [7]) is 6%; in test [1] (setting [8]), 96% (active); in test [1] (at 50.0 µM), 58.6%; in test [2] (setting [7]) it was 1%; in test [2] (setting [8]) it was 98% (active); in test [2] (at 50.0 µM), 59.2%. Besides, the growth inhibition in test [3] (setting [7]) is 2%; in test [3] (setting [8]), 98% (active); in test [3] (at 50.0 µM), 31.4%; in test [4] (setting [7]), 2%; in test [4] (setting [8]), 88% (active); in test [4] (at 50.0 µM), 4.5%. Also, the growth inhibition in test [5] (setting [7]) is 3%; in test [5] (setting [8]), 93% (active); in test [5] (at 50.0 µM), 15.1%; in test [6] (setting [7]), 3%; in test [6] (setting [8]) it was 97% (active); in test [6] (at 50.0 µM), 54.6%.

Take `[N-]=[N+]=Nc1c(-c2ccccc2)c(Cl)nc2ccccc12`: the growth inhibition in test [1] (setting [7]) is 11%; in test [1] (setting [8]), 99% (active); in test [1] (at 50.0 µM), 76% (active); in test [2] (setting [7]) it was -7%; in test [2] (setting [8]), 98% (active); in test [2] (at 50.0 µM), 76.1% (active). In addition, the growth inhibition in test [3] (setting [7]) was -4%; in test [3] (setting [8]), 98% (active); in test [3] (at 50.0 µM), 85.2% (active); in test [4] (setting [7]) it was 20%; in test [4] (setting [8]), 98% (active); in test [4] (at 50.0 µM) it was 82.9% (active). The growth inhibition was -33% in test [5] (setting [7]); 97% (active) in test [5] (setting [8]); 87.4% (active) in test [5] (at 50.0 µM); 2% in test [6] (setting [7]); 98% (active) in test [6] (setting [8]); 87.2% (active) in test [6] (at 50.0 µM).

With `O=C(Nc1cccnc1)c1ccc(CSc2ccc(Cl)cc2)o1`, the growth inhibition in test [1] (setting [7]) is 56%; in test [1] (setting [8]), 97% (active); in test [1] (at 50.0 µM), 90.6% (active); in test [2] (setting [7]) it was 41%; in test [2] (setting [8]) it was 98% (active); in test [2] (at 50.0 µM) it was 92.3% (active). The growth inhibition in test [3] (setting [7]) was 48%; in test [3] (setting [8]) it was 97% (active); in test [3] (at 50.0 µM), 93.8% (active); in test [4] (setting [7]), 40%; in test [4] (setting [8]), 94% (active); in test [4] (at 50.0 µM), 90.8% (active). In addition, the growth inhibition in test [5] (setting [7]) is 50%; in test [5] (setting [8]) it was 63%; in test [5] (at 50.0 µM), 92.2% (active); in test [6] (setting [7]), 57%; in test [6] (setting [8]) it was 94% (active); in test [6] (at 50.0 µM) it was 92.2% (active).

Take `CCC(=O)Oc1c(Cl)cc(Cl)c(Cl)c1Cl`: the growth inhibition is 4% in test [1] (setting [7]); 56% in test [1] (setting [8]); 43.4% in test [1] (at 50.0 µM); 6% in test [2] (setting [7]); 59% in test [2] (setting [8]); 14.2% in test [2] (at 50.0 µM). The growth inhibition in test [3] (setting [7]) was 2%; in test [3] (setting [8]) it was 79% (active); in test [3] (at 50.0 µM) it was 48.1%; in test [4] (setting [7]), -3%; in test [4] (setting [8]), 30%; in test [4] (at 50.0 µM), 5.45%. The growth inhibition is -3% in test [5] (setting [7]); 54% in test [5] (setting [8]); 14.2% in test [5] (at 50.0 µM); 16% in test [6] (setting [7]); 90% (active) in test [6] (setting [8]); 74.3% (active) in test [6] (at 50.0 µM).

With `CS(=O)(=O)C(=Cc1ccccc1Cl)S(C)(=O)=O`, the growth inhibition is 30% in test [1] (setting [7]); 57% in test [1] (setting [8]); -12.7% in test [1] (at 50.0 µM); 20% in test [2] (setting [7]); 29% in test [2] (setting [8]); -1.65% in test [2] (at 50.0 µM). Besides, the growth inhibition in test [3] (setting [7]) is 11%; in test [3] (setting [8]), 7%; in test [3] (at 50.0 µM), 4.05%; in test [4] (setting [7]) it was 2%; in test [4] (setting [8]), 13%; in test [4] (at 50.0 µM), 12.1%. Also, the growth inhibition is 0% in test [5] (setting [7]); 6% in test [5] (setting [8]); 5% in test [5] (at 50.0 µM); 38% in test [6] (setting [7]); 62% in test [6] (setting [8]); -28.1% in test [6] (at 50.0 µM).

Turning to `O=C1OC(C2OC(=O)C(=O)C2C(=O)c2ccc(Cl)cc2)C(C(=O)c2ccc(Cl)cc2)C1=O` (stereo not given), the growth inhibition is -3% in test [1] (setting [7]); 63% in test [1] (setting [8]); 82.9% (active) in test [1] (at 50.0 µM); -3% in test [2] (setting [7]); 37% in test [2] (setting [8]); 11.8% in test [2] (at 50.0 µM). Besides, the growth inhibition is 1% in test [3] (setting [7]); 64% in test [3] (setting [8]); 30.5% in test [3] (at 50.0 µM); -4% in test [4] (setting [7]); 31% in test [4] (setting [8]); 29.6% in test [4] (at 50.0 µM). Further, the growth inhibition in test [5] (setting [7]) is 9%; in test [5] (setting [8]), 43%; in test [5] (at 50.0 µM), 43%; in test [6] (setting [7]), -5%; in test [6] (setting [8]) it was 85% (active); in test [6] (at 50.0 µM) it was 76.7% (active).

For the molecule `O=C(Cc1csc2[n+]1C(=O)/C(=C/c1cccc([N+](=O)[O-])c1)S2)Nc1ccccc1`, the growth inhibition is -5% in test [1] (setting [7]); -3% in test [1] (setting [8]); 41.3% in test [1] (at 50.0 µM); -16% in test [2] (setting [7]); -5% in test [2] (setting [8]); 44.2% in test [2] (at 50.0 µM). In addition, the growth inhibition in test [3] (setting [7]) was -8%; in test [3] (setting [8]), 11%; in test [3] (at 50.0 µM) it was 24%; in test [4] (setting [7]), -24%; in test [4] (setting [8]), -17%; in test [4] (at 50.0 µM) it was 37.5%. Also, the growth inhibition in test [5] (setting [7]) is -5%; in test [5] (setting [8]) it was 17%; in test [5] (at 50.0 µM), 10.8%; in test [6] (setting [7]), -3%; in test [6] (setting [8]), -9%; in test [6] (at 50.0 µM) it was 33.9%.

For the molecule `CCOC(=O)C(Br)c1nc2ccccc2[nH]c1=O` (stereo not given), the growth inhibition in test [1] (setting [7]) was 2%; in test [1] (setting [8]), 73% (active); in test [1] (at 50.0 µM) it was 68.3%; in test [2] (setting [7]) it was -10%; in test [2] (setting [8]), 81% (active); in test [2] (at 50.0 µM), 74.2% (active). Also, the growth inhibition in test [3] (setting [7]) is 2%; in test [3] (setting [8]), 96% (active); in test [3] (at 50.0 µM), 49.1%; in test [4] (setting [7]), 2%; in test [4] (setting [8]) it was 49%; in test [4] (at 50.0 µM), 28.7%. For the same molecule, the growth inhibition in test [5] (setting [7]) is -7%; in test [5] (setting [8]), 86% (active); in test [5] (at 50.0 µM), 81.6% (active); in test [6] (setting [7]), -5%; in test [6] (setting [8]), 98% (active); in test [6] (at 50.0 µM) it was 92.2% (active).

Turning to `C=C1CC(c2ccc(OCCCN3C(=O)c4ccccc4C3=O)cc2)OC1=O` (stereo not given), the growth inhibition was 33% in test [1] (setting [7]); 71% (active) in test [1] (setting [8]); 10.1% in test [1] (at 50.0 µM); 30% in test [2] (setting [7]); 82% (active) in test [2] (setting [8]); -3.6% in test [2] (at 50.0 µM). The growth inhibition in test [3] (setting [7]) was 28%; in test [3] (setting [8]), 67%; in test [3] (at 50.0 µM) it was 15%; in test [4] (setting [7]), 23%; in test [4] (setting [8]) it was 63%; in test [4] (at 50.0 µM) it was 29.1%. Besides, the growth inhibition in test [5] (setting [7]) is 33%; in test [5] (setting [8]) it was 80% (active); in test [5] (at 50.0 µM), 8.8%; in test [6] (setting [7]), 34%; in test [6] (setting [8]), 86% (active); in test [6] (at 50.0 µM), -6%.

Regarding `CN(C)c1ccc(C=Nc2cncc3ccccc23)cc1`, the growth inhibition in test [1] (setting [7]) is 0%; in test [1] (setting [8]), -11%; in test [1] (at 50.0 µM), -55.6%; in test [2] (setting [7]) it was 5%; in test [2] (setting [8]), -9%; in test [2] (at 50.0 µM) it was -18.6%. The growth inhibition was -3% in test [3] (setting [7]); 10% in test [3] (setting [8]); -12.8% in test [3] (at 50.0 µM); -20% in test [4] (setting [7]); -6% in test [4] (setting [8]); -39.5% in test [4] (at 50.0 µM). Besides, the growth inhibition in test [5] (setting [7]) was 3%; in test [5] (setting [8]), 4%; in test [5] (at 50.0 µM), -6.05%; in test [6] (setting [7]), 7%; in test [6] (setting [8]), 4%; in test [6] (at 50.0 µM), -7.35%.

The record behind these values is PubChem BioAssay (NCI).
